Data taken from the supplement of paper PMC6518042.

system: Pectobacterium parmentieri SCC3193; assay: DuctApe activity index (growth/respiration on compound as sole nutrient source, blank-subtracted) (activity index (0-3)); higher = stronger utilization of the compound, active = 3 or more; conditions: nutrient role (plate category): phosphate & sulphur
Experimental: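 Biolog Phenotype Microarray plates PM1, PM2A (carbon), PM3 (nitrogen) and PM4 (phosphorus/sulfur) inoculated with P. parmentieri SCC3193 in M9-C minimal salts medium with Biolog dye A, and read in the OmniLog for 46 h. Each well was tested in triplicate and the experiment was run twice. DuctApe computed a blank-subtracted activity index (AV, 0-3) from the mean curves; growth is positive at AV >= 3 and negative at AV <= 2.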

DuctApe activity index, inactive:
N[C@@H]1[C@@H](O)[C@H](O)[C@@H](COP(=O)(O)O)O[C@@H]1O [D-Glucosamine-6-Phosphate] 2
C[S+]([O-])CC[C@H](N)C(=O)O (stereo partly drawn) [L-Methionine Sulfoxide] 1
O=P(O)(O)CP(=O)(O)O [Methylene Diphosphonic acid] 0
NCCS [Cysteamine] 1
O=P(O)(O)OC[C@H]1OC(O)[C@@H](O)[C@@H](O)[C@@H]1O (stereo partly drawn) [D-Mannose-6-Phosphate] 1
N[C@@H](CSC[C@H](N)C(=O)O)C(=O)O [Lanthionine] 1
CCCCS(=O)(=O)O [Butane Sulfonic acid] 1
Nc1nc2c(ncn2[C@@H]2O[C@H](CO)[C@@H](O)[C@H]2OP(=O)(O)O)c(=O)[nH]1 [Guanosine 2`-Monophosphate] 2
Cc1cn([C@H]2C[C@H](O)[C@@H](COP(=O)(O)O)O2)c(=O)[nH]c1=O [Thymidine 5`-Monophosphate] 2
